Active and inactive are the calls of the source. Rule for the calls: active = hit-call score of the fitted dose curve at least 0.9, where 1 is the maximum; inactive = score below 0.9.

Read-out in this assay: CYP3A5 (gene 1577)
Description: LTEA_HepaRG_CYP3A5: Life Technologies and Expression Analysis (LTEA) Assay for CYP3A5 using HepaRG (AID 2283493). The note with it: mRNA level, 48 h; actives raise or lower the signal. The procedure:
LTEA_HepaRG is a cell based, multiplexed-readout assay that uses HepaRG, a human liver cell line, with measurements taken at 48 hours after chemical dosing on a 96-well plate.LTEA_HepaRG_CYP3A5 is one of 102 assay component(s) measured in the LTEA HepaRG cell culture assay. It is a marker of NR mediated metabolism.Data from the assay component LTEA_HepaRG_CYP3A5 was analyzed into 1 endpoint. This assay endpoint, LTEA_HepaRG_CYP3A5, was analyzed with bidirectional fitting relative to DMSO as the negative control and baseline of activity. Using a type of inducible reporter, measures of mRNA induction for gain or loss-of-signal activity can be used to understand regulation of transcription factor activity. To generalize the intended target to other relatable targets, this assay endpoint is annotated to the cyp intended target family, where the subfamily is xenobiotic metabolism.
A total of 1060 chemcials from the ToxCast library were tested in eight-point concentration-response experiments. Cell culture and cytotoxicity assays were conducted at Thermo Fisher Scientific's Custom Services facility (Madison, WI). A single lot of human HepaRG cells (Thermo Fisher Scientific, Frederick, MD) was used for the cell culture experiments. 96-well format collagen type I coated plates of human HepaRG cells were prepared using established methods. Briefly, cryopreserved HepaRG cells were thawed, plated at a density of approximately 100,000 cells/well in HepaRG Thaw, Plate, and General Purpose media (HPRG770, Thermo Fisher Scientific), and incubated for 48 hours. 0.5% DMSO was selected as vehicle control to balance the requisite need of DMSO in HepaRG cultures to maintain differentiation (for example, baseline metabolism, proportions of hepatocytes vs. cholangiocytes), while enabling further hepatic receptor pathway activation (for example, PXR and CAR) in response to chemical exposure. 48 hours after plating, the culture medium was replaced with HepaRG Serum-Free Incudtion Media. Cells were exposed to each test chemical in duplicate and maintained in CO2 incubators for another 48 hours. Chemical plates were thawed to room temperature and 200x concentrations of treatment groups were prepared. 8-point conentration-reponse curves were made with the highest exposure at 100 uM, followed by half-log dilutions, all in 0.5% DMSO. Each test plate contained variouse controls, induction positive controls (1mM phenobarbital), cytotoxicity positive controls ([…] aflatoxin B1), vehicle controls (0.5% DMSO), and total lysis controls (0.5% DMSO). Cell morphology images were taken using an Essen IncuCyte FLR automated microscope, with six 96-well plates imaged in about 24 minutes. Images were captured and exported and JPEG files. Spent culture media was transfered to black-well plates for the LDH assay, and remaining media was sorted at -80 C for later use. Cells were treated with RLT buffer and frozen until shipped for gene expression analysis. Total RNA was isolated from the cell suspension in 75 uL of Buffer RLT (Qiagen, Germantown, MD 20874) by Quintiles/Expression Analysis (Durham, NC) using a custom isolation procedure. Total RNA from each plate well was transferred to a preamplification plate. Fluidigm's 96.96 Dynamic ArrayTM (Fluidigm, Amsterdam, the Netherlands) technology was used for gene expression analyses by quantitative reverse transcription polymerase chain reaction (qRT-PCR, performed by Quintiles/Expression Analysis, Durham, NC)89. Standard TaqManTM Assays (Applied Biosystems/ThermoFisher Scientific, Foster City, CA) were used to assess the expression of 93 genes selected based on their selectivity and sensitivity to important hepatic receptors known to be modulated by environmental chemicals; importance in human hepatocyte functionality; and hepatotoxicity. […]
`CCOC(=O)COc1ccc2c(c1)CC(NCC(O)c1cccc(Cl)c1)CC2` (stereo not given): the call was inactive. Regarding `CCCCCCCCCCCCc1ccccc1`, the result was inactive. For `CCNc1ccccc1`, the compound was called inactive.

Take `CCCN(C1CCN(C(=O)C2CCNCC2)CC1)[C@@H]1CCc2ccc(OC)cc2C1`: the AC50 is 80.3 µM (active). Turning to `Cc1[nH]cnc1C[C@H]1CCc2c(C)c3ccccc3n2C1=O`, the compound was classed as inactive.

Consider `O=P(OC(CCl)CCl)(OC(CCl)CCl)OC(CCl)CCl`, for which the result was inactive. With `CCCCCCCCCCCCCCCO`, the result was inactive.

On to `CC(C)=CCCC(C)CCO` (stereo not given), for which the outcome was inactive. `O=C(CCCCCCCCc1cccnc1)N1CCC(C=C(c2ccccc2)c2ccccc2)CC1`: the outcome was inactive. `CCCC(=O)OCC`: the compound was classed as inactive. Turning to `On1ccccc1=S`, the call was inactive. On to `CCOCCOCCOCCO`, for which the result was inactive.

As for `CCCCCCc1ccc(O)cc1O`, the outcome was inactive.

With `C[C@](N)(Cc1ccc(O)c(O)c1)C(=O)O`, the compound was called inactive. As for `Cc1c(-c2cccnc2)c2ccccc2n1CCCCC(=O)O`, the outcome was inactive. On the same count and under the same terms, under `CC(C)=CCCC(C)=CC=O` stands “inactive”; under `CC(C)CC(C)(O)C#CC(C)(O)CC(C)C` (stereo not given), “inactive”; under `COC(=O)c1ccccc1O`, “inactive”.

In the case of `Fc1ccccc1[C@@H](F)COC1CCC(Nc2ncnc3[nH]ncc23)CC1` (stereo not given in full), the compound was classed as inactive. As for `CC(C)(O)c1coc(S(=O)(=O)NC(=O)Nc2c3c(cc4c2CCC4)CCC3)c1`, the call was inactive. For the compound `CCCCC(CC)COC(=O)c1ccc(C(=O)OCC(CC)CCCC)cc1` (stereo not given), the outcome was inactive. Consider `O=C(O)c1cccc(Oc2ccccc2)c1`, for which the compound was called inactive. Same read-out and setting: under `CC1=CC(=O)CC(C)(C)C1` stands “inactive”; under `COCCOCCOCCOC`, “inactive”. As to `CCc1cc(SCc2sc(-c3ccc(C(F)(F)F)cc3)nc2CN2CCN(c3ccc(OC)cc3)CC2)ccc1OCC(=O)O`, the AC50 was 10.9 µM (active). Take `Nc1nc2ncc(CNc3ccc(C(=O)N[C@@H](CCC(=O)O)C(=O)O)cc3)nc2c(=O)[nH]1`: the call was inactive. As for `CCOC(=O)CC(CC(=O)OCC)(OC(C)=O)C(=O)OCC`, the outcome was inactive.

For the compound `Nc1ccc(Nc2ccccc2)cc1`, the compound was called inactive. Turning to `CC(C)CCCCCCCOC(=O)CCCCC(=O)OCCCCCCCC(C)C`, the call was inactive. Consider `CC(=O)OCCC(C)C`, for which the call was inactive.

Take `Cc1ccc(C)c(O)c1`: the compound was classed as inactive.

As to `O=C(O)c1cc(N=Nc2ccc(S(=O)(=O)Nc3ccccn3)cc2)ccc1O`, the result was inactive.

As to `CCCCC(CC)COC(=O)CCCCCCCCC(=O)OCC(CC)CCCC` (stereo not given), the outcome was inactive.

`CC(C)CCCCCCOC(=O)c1ccc(C(=O)OCCCCCCC(C)C)c(C(=O)OCCCCCCC(C)C)c1`: the outcome was inactive. Regarding `O=C(O)c1cccc(N(Cc2cccnc2)c2ccc(OC(F)F)c(OC(F)F)c2)c1`, the result was inactive.

Regarding `O=C(NS(=O)(=O)/C=C/c1ccccc1)c1ccc(F)cc1Cl`, the outcome was inactive. The same measure, in the same setting: the value for `O=c1[nH]c2ccc(S(=O)CCN3CCC(Cc4ccc(F)cc4)CC3)cc2o1` (stereo not given) was “inactive”. For `Nc1cccc(N)c1`, the result was inactive.

As to `COCCOc1cc2cc(C(=O)NC3CCN(C(C)C)CC3)n(CC(=O)Nc3ccc(Cl)cn3)c2cn1`, the AC50 is 15.9 µM (active). Turning to `COc1ccc(-n2nc(C(F)F)cc2-c2ccc(S(C)=O)cc2)cc1` (stereo not given), the result was inactive.

A word on the AC50: it is the midpoint of the concentration-response curve, whichever way the signal moves.

For the origin of these results see PubChem BioAssay (EPA / NIEHS).
